Results from ChEMBL document CHEMBL4513141, “CO-ADD screening of NIH (USA) - Clinical Collection” (2021).
Results with a measured potency or affinity are listed apart.

tested on: Klebsiella pneumoniae; details: Concentration 20 uM; ASSAY_TEST Inhibition of Bacterial Growth; detection method Absorption (OD600); MEDIA CAMHB; plate type 384well; NBS; CORNING #3640; time 18 hr

Row | Structure (SMILES) | Inhibition [%]
1 | Br.CN1[C@@H]2CC(OC(=O)[C@H](CO)c3ccccc3)C[C@H]1[C@@H]1O[C@@H]12.O.O.O (stereo partly specified) | 13.1
2 | CC(=O)[C@H]1CC[C@H]2[C@@H]3CCC4=CC(=O)CC[C@]4(C)[C@H]3CC[C@]12C [PROGESTERONE] | 23.48
3 | NC1=NC(=O)C(c2ccccc2)O1 (stereo unspecified) [PEMOLINE] | 13.09
4 | C[N+]1(CCC(C(N)=O)(c2ccccc2)c2ccccc2)CCCCC1.[Br-] [FENPIVERINIUM BROMIDE] | -3.21
5 | C[N+]1(C)CCC(OC(=O)C(O)(c2ccccc2)C2CCCC2)C1.[Br-] (stereo unspecified) [GLYCOPYRRONIUM BROMIDE] | 13.34
6 | CC(C)NCC(O)c1ccc(O)c(O)c1.Cl (stereo unspecified) [ISOPROTERENOL HYDROCHLORIDE] | 6.57
7 | CN1[C@@H]2CC[C@H]1C[C@@H](OC(=O)c1c[nH]c3ccccc13)C2.Cl | 15.9
8 | CN[C@@H]1C[C@@H](c2ccc(Cl)c(Cl)c2)c2ccccc21.Cl [INDATRALINE HYDROCHLORIDE] | -0.11
9 | O=C(O[C@@H]1Cc2c(O)cc(O)cc2O[C@@H]1c1cc(O)c(O)c(O)c1)c1cc(O)c(O)c(O)c1 [EPIGALOCATECHIN GALLATE] | 17.83
10 | C[C@]12CCC(=O)C=C1CC[C@@H]1[C@@H]2CC[C@@]2(C)[C@H]1CC[C@]2(C)O [METHYLTESTOSTERONE] | 12.33
11 | CC[C@]1(O)CC[C@H]2[C@@H]3CCC4=CCCC[C@@H]4[C@H]3CC[C@@]21C [ETHYLESTRENOL] | 4.45
12 | CCC1(c2ccc(N)cc2)CCC(=O)NC1=O (stereo unspecified) [AMINOGLUTETHIMIDE] | 3.02
13 | C[N+]1(C)CCCC(OC(=O)C(O)(c2ccccc2)c2ccccc2)C1.[Br-] (stereo unspecified) [MEPENZOLATE BROMIDE] | 9.6
14 | COC(=O)C1=C(C)NC(C)=C(C(=O)OC)C1c1ccccc1[N+](=O)[O-] [NIFEDIPINE] | 22.28
15 | C[C@H](CCC(=O)O)[C@H]1CC[C@H]2[C@@H]3[C@@H](O)C[C@@H]4C[C@H](O)CC[C@]4(C)[C@H]3CC[C@]12C [URSODIOL] | 5.07
16 | Cl.O.Oc1ccc2c3c1O[C@H]1c4[nH]c5ccccc5c4C[C@@]4(O)C(C2)N(CC2CC2)CC[C@]314 | -0.12
17 | CN1C(=O)COc2c(C(=O)NC3CN4CCC3CC4)cc(Cl)cc21.Cl (stereo unspecified) | 10.75
18 | CCOC(=O)c1cncn1[C@H](C)c1ccccc1 [ETOMIDATE] | 12.64
19 | C=C(C)[C@@H]1[C@H]2OC(=O)[C@@H]1[C@]1(O)C[C@H]3O[C@]34C(=O)O[C@H]2[C@]14C.CC(C)(O)[C@@H]1[C@H]2OC(=O)[C@@H]1[C@]1(O)C[C@H]3O[C@]34C(=O)O[C@H]2[C@]14C | 10.94
20 | Cl.NCC(O)c1ccc(O)c(O)c1 (stereo unspecified) | 15.27
21 | Cl.NCCc1ccc(O)c(O)c1 [DOPAMINE HYDROCHLORIDE] | 13.84
